Over roughly 1,500 compounds, “Excess HSA synergy score (sum over dose matrix of excess over highest single agent)” has its median near 43; the lowest 2% begin near -900. Only a selection was taken, and the lowest values are over-represented in it overall.
Tested on: PEO-1
Assay: Excess HSA synergy score (sum over dose matrix of excess over highest single agent) (score (summed % response)); higher = less synergy / more antagonism (negative = synergy)
Conditions: 72 h, read-out: viability/apoptosis luminescence (CellTiter-Glo or Caspase3-Glo / not stated per table)
[1] = matrix design: 6x6, 5-fold dilutions (primary screen)
[2] = matrix design: 10x10, 9-step dilutions (confirmatory)

| Structure (SMILES) | Excess HSA synergy score [1] | Excess HSA synergy score [2] |
| --- | --- | --- |
| CCOc1ccc(Cc2cc([C@@H]3O[C@H](CO)[C@@H](O)[C@H](O)[C@H]3O)ccc2Cl)cc1 [Dapagliflozin] + CC[C@H](NC(=O)[C@H](C)NC)C(=O)N1C[C@@H](O)C[C@H]1Cc1c(-c2[nH]c3cc(F)ccc3c2C[C@@H]2C[C@H](O)CN2C(=O)[C@H](CC)NC(=O)[C@H](C)NC)[nH]c2cc(F)ccc12 [Birinapant] | 212 | – |
| O=C(Nc1nnc(-c2ccco2)o1)c1cc(-c2ccccc2)nc2ccccc12 + CC[C@H](NC(=O)[C@H](C)NC)C(=O)N1C[C@@H](O)C[C@H]1Cc1c(-c2[nH]c3cc(F)ccc3c2C[C@@H]2C[C@H](O)CN2C(=O)[C@H](CC)NC(=O)[C@H](C)NC)[nH]c2cc(F)ccc12 [Birinapant] | 57.7 | – |
| Nc1ncnc2c1ncn2[C@@H]1O[C@H](CO)[C@@H](O)[C@H]1O [Adenosine] + CC[C@H](NC(=O)[C@H](C)NC)C(=O)N1C[C@@H](O)C[C@H]1Cc1c(-c2[nH]c3cc(F)ccc3c2C[C@@H]2C[C@H](O)CN2C(=O)[C@H](CC)NC(=O)[C@H](C)NC)[nH]c2cc(F)ccc12 [Birinapant] | 270 | – |
| Cc1c(C(=O)Nc2ccc(N3C[C@@H](C)O[C@@H](C)C3)nc2)cccc1-c1ccc(OC(F)(F)F)cc1 [Sonidegib] + CC[C@H](NC(=O)[C@H](C)NC)C(=O)N1C[C@@H](O)C[C@H]1Cc1c(-c2[nH]c3cc(F)ccc3c2C[C@@H]2C[C@H](O)CN2C(=O)[C@H](CC)NC(=O)[C@H](C)NC)[nH]c2cc(F)ccc12 [Birinapant] | 68.2 | – |
| Cc1cc(O)c2c3c4c(cc(O)c13)C(C)(C)C(=O)c1c(O)cc(O)c(c1-4)C2=O [Resistomycin] + CC[C@H](NC(=O)[C@H](C)NC)C(=O)N1C[C@@H](O)C[C@H]1Cc1c(-c2[nH]c3cc(F)ccc3c2C[C@@H]2C[C@H](O)CN2C(=O)[C@H](CC)NC(=O)[C@H](C)NC)[nH]c2cc(F)ccc12 [Birinapant] | -31.1 | – |
| Cc1ccc(CN2CCNCC2)cc1NC(=O)CNc1ccc(F)c(F)c1 + CC[C@H](NC(=O)[C@H](C)NC)C(=O)N1C[C@@H](O)C[C@H]1Cc1c(-c2[nH]c3cc(F)ccc3c2C[C@@H]2C[C@H](O)CN2C(=O)[C@H](CC)NC(=O)[C@H](C)NC)[nH]c2cc(F)ccc12 [Birinapant] | 191 | – |
| Nc1ccc(C(=O)Nc2cccc(-c3nc(N4CCOCC4)c4oc5ncccc5c4n3)c2)cn1 + CC[C@H](NC(=O)[C@H](C)NC)C(=O)N1C[C@@H](O)C[C@H]1Cc1c(-c2[nH]c3cc(F)ccc3c2C[C@@H]2C[C@H](O)CN2C(=O)[C@H](CC)NC(=O)[C@H](C)NC)[nH]c2cc(F)ccc12 [Birinapant] | -134 | – |
| Nc1nc(=O)n([C@H]2C[C@H](O)[C@@H](CO)O2)cc1F + CC[C@H](NC(=O)[C@H](C)NC)C(=O)N1C[C@@H](O)C[C@H]1Cc1c(-c2[nH]c3cc(F)ccc3c2C[C@@H]2C[C@H](O)CN2C(=O)[C@H](CC)NC(=O)[C@H](C)NC)[nH]c2cc(F)ccc12 [Birinapant] | -352 | – |
| Nc1nc2[nH]cc(CCc3ccc(C(=O)N[C@@H](CCC(=O)O)C(=O)O)cc3)c2c(=O)[nH]1 [Pemetrexed disodium] + CC[C@H](NC(=O)[C@H](C)NC)C(=O)N1C[C@@H](O)C[C@H]1Cc1c(-c2[nH]c3cc(F)ccc3c2C[C@@H]2C[C@H](O)CN2C(=O)[C@H](CC)NC(=O)[C@H](C)NC)[nH]c2cc(F)ccc12 [Birinapant] | -173 | – |
| CC(C)OC(=O)C1=CN(C(=O)c2ccc(F)c(F)c2)CC(C)(C)c2c1[nH]c1ccccc21 [Turofexorate isopropyl] + CC[C@H](NC(=O)[C@H](C)NC)C(=O)N1C[C@@H](O)C[C@H]1Cc1c(-c2[nH]c3cc(F)ccc3c2C[C@@H]2C[C@H](O)CN2C(=O)[C@H](CC)NC(=O)[C@H](C)NC)[nH]c2cc(F)ccc12 [Birinapant] | 99.9 | – |
| CC1=C(CO)C(=O)O[C@@H]([C@@H](C)[C@H]2CC[C@H]3[C@@H]4C[C@H]5O[C@]56[C@@H](O)C=CC(=O)[C@]6(C)[C@H]4CC[C@]23C)C1 [Withaferin A] + CC[C@H](NC(=O)[C@H](C)NC)C(=O)N1C[C@@H](O)C[C@H]1Cc1c(-c2[nH]c3cc(F)ccc3c2C[C@@H]2C[C@H](O)CN2C(=O)[C@H](CC)NC(=O)[C@H](C)NC)[nH]c2cc(F)ccc12 [Birinapant] | -42.3 | – |
| CCN1CCN(c2ccc(Nc3cc(N(C)C(=O)Nc4c(Cl)c(OC)cc(OC)c4Cl)ncn3)cc2)CC1 [Infigratinib] + CC[C@H](NC(=O)[C@H](C)NC)C(=O)N1C[C@@H](O)C[C@H]1Cc1c(-c2[nH]c3cc(F)ccc3c2C[C@@H]2C[C@H](O)CN2C(=O)[C@H](CC)NC(=O)[C@H](C)NC)[nH]c2cc(F)ccc12 [Birinapant] | -48.8 | – |
| Nc1nc(Cl)nc2c1ncn2[C@H]1C[C@H](O)[C@@H](CO)O1 [Cladribine] + CC[C@H](NC(=O)[C@H](C)NC)C(=O)N1C[C@@H](O)C[C@H]1Cc1c(-c2[nH]c3cc(F)ccc3c2C[C@@H]2C[C@H](O)CN2C(=O)[C@H](CC)NC(=O)[C@H](C)NC)[nH]c2cc(F)ccc12 [Birinapant] | -229 | -1080 |
| CO[C@@]12[C@H](COC(N)=O)C3=C(C(=O)C(C)=C(N)C3=O)N1C[C@@H]1N[C@@H]12 [Mitomycin C] + CC[C@H](NC(=O)[C@H](C)NC)C(=O)N1C[C@@H](O)C[C@H]1Cc1c(-c2[nH]c3cc(F)ccc3c2C[C@@H]2C[C@H](O)CN2C(=O)[C@H](CC)NC(=O)[C@H](C)NC)[nH]c2cc(F)ccc12 [Birinapant] | -351 | -1240 |
| c1ccc2c(-c3cnn4cc(-c5ccc(N6CCNCC6)cc5)cnc34)ccnc2c1 + CC[C@H](NC(=O)[C@H](C)NC)C(=O)N1C[C@@H](O)C[C@H]1Cc1c(-c2[nH]c3cc(F)ccc3c2C[C@@H]2C[C@H](O)CN2C(=O)[C@H](CC)NC(=O)[C@H](C)NC)[nH]c2cc(F)ccc12 [Birinapant] | -53.9 | – |
| CCN(CC)CCOc1ccc(Nc2ncc3cc(-c4c(Cl)cccc4Cl)c(=O)n(C)c3n2)cc1 + CC[C@H](NC(=O)[C@H](C)NC)C(=O)N1C[C@@H](O)C[C@H]1Cc1c(-c2[nH]c3cc(F)ccc3c2C[C@@H]2C[C@H](O)CN2C(=O)[C@H](CC)NC(=O)[C@H](C)NC)[nH]c2cc(F)ccc12 [Birinapant] | -224 | -954 |
| CSc1cccc(Nc2ncc3cc(-c4c(Cl)cccc4Cl)c(=O)n(C)c3n2)c1 + CC[C@H](NC(=O)[C@H](C)NC)C(=O)N1C[C@@H](O)C[C@H]1Cc1c(-c2[nH]c3cc(F)ccc3c2C[C@@H]2C[C@H](O)CN2C(=O)[C@H](CC)NC(=O)[C@H](C)NC)[nH]c2cc(F)ccc12 [Birinapant] | -134 | – |
| Cc1cnc(Nc2ccc(OCCN3CCCC3)cc2)nc1Nc1cccc(S(=O)(=O)NC(C)(C)C)c1 + CC[C@H](NC(=O)[C@H](C)NC)C(=O)N1C[C@@H](O)C[C@H]1Cc1c(-c2[nH]c3cc(F)ccc3c2C[C@@H]2C[C@H](O)CN2C(=O)[C@H](CC)NC(=O)[C@H](C)NC)[nH]c2cc(F)ccc12 [Birinapant] | 70.3 | – |
| Nc1nc(F)nc2c1ncn2[C@@H]1O[C@H](CO)[C@@H](O)[C@H]1O [2-Fluoroadenosine] + CC[C@H](NC(=O)[C@H](C)NC)C(=O)N1C[C@@H](O)C[C@H]1Cc1c(-c2[nH]c3cc(F)ccc3c2C[C@@H]2C[C@H](O)CN2C(=O)[C@H](CC)NC(=O)[C@H](C)NC)[nH]c2cc(F)ccc12 [Birinapant] | 41.5 | – |
| CCN1CCN(CC(=O)Nc2ccc(-c3cccc4c(=O)cc(N5CCOCC5)oc34)c3sc4ccccc4c23)CC1 + CC[C@H](NC(=O)[C@H](C)NC)C(=O)N1C[C@@H](O)C[C@H]1Cc1c(-c2[nH]c3cc(F)ccc3c2C[C@@H]2C[C@H](O)CN2C(=O)[C@H](CC)NC(=O)[C@H](C)NC)[nH]c2cc(F)ccc12 [Birinapant] | 32 | – |
| Nc1nc(Cl)nc2c1ncn2[C@@H]1O[C@H](CO)[C@@H](O)[C@@H]1F [Clofarabine] + CC[C@H](NC(=O)[C@H](C)NC)C(=O)N1C[C@@H](O)C[C@H]1Cc1c(-c2[nH]c3cc(F)ccc3c2C[C@@H]2C[C@H](O)CN2C(=O)[C@H](CC)NC(=O)[C@H](C)NC)[nH]c2cc(F)ccc12 [Birinapant] | -118 | -898 |
| CC(=O)NCCC(=O)N[C@@H](CCC(N)=O)C(=O)N[C@@H](CO)C(=O)N[C@@H](CCC(N)=O)C(=O)N[C@@H](CCC(N)=O)C(=O)N[C@H](C(=O)N[C@@H](Cc1ccccc1)C(=O)N[C@]1(C)CCCCCC/C=C\CCC[C@@](C)(C(=O)N[C@@H](CCC(N)=O)C(=O)N[C@@H](CC(N)=O)C(N)=O)NC(=O)[C@H](CC(C)C)NC(=O)[C@H](CC(C)C)NC(=O)[C@@H](CCCNC(=N)N)NC(=O)[C@H](Cc2c[nH]c3ccccc23)NC(=O)[C@H](CC(C)C)NC(=O)[C@H](CC(N)=O)NC1=O)[C@H](C)O + CC[C@H](NC(=O)[C@H](C)NC)C(=O)N1C[C@@H](O)C[C@H]1Cc1c(-c2[nH]c3cc(F)ccc3c2C[C@@H]2C[C@H](O)CN2C(=O)[C@H](CC)NC(=O)[C@H](C)NC)[nH]c2cc(F)ccc12 [Birinapant] | 168 | – |
| Nc1ncn([C@H]2C[C@H](O)[C@@H](CO)O2)c(=O)n1 [Decitabine] + CC[C@H](NC(=O)[C@H](C)NC)C(=O)N1C[C@@H](O)C[C@H]1Cc1c(-c2[nH]c3cc(F)ccc3c2C[C@@H]2C[C@H](O)CN2C(=O)[C@H](CC)NC(=O)[C@H](C)NC)[nH]c2cc(F)ccc12 [Birinapant] | -104 | – |

From the supplement of paper PMC7765376
